Results from PubChem BioAssay AID1159580 (chemical genetic matrix, 2015).
In all, about 5,500 compounds went through this assay and about 2,000 (36%) were called active. Not shown: some 18% with an inconclusive outcome. Rule as the data show it: active = normalized growth mostly below about 0.91 (no sharp cut-off); inconclusive = no clear call, values can overlap the other calls; inactive = mostly above about 0.92. The list shows a part of the results.

Assay: chemical genetic growth profiling, strain panel (AID 1159580);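 also: tested at 20 µM; growth read once vehicle control cultures reached saturation at 30 °C; 1 = growth at the plate median or of vehicle wells; lower values mean less growth of the strain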
Conditions: S. cerevisiae deletion strains, growth OD

Measured: normalized growth

C=C(C)C1CC=C(C(=O)O)CC1 (centres undefined)
inactive: locus YAL013W, strain DEP1, active compounds read low 1.01 | locus YAL040C, strain CLN3, active compounds read low 0.991 | locus YCL061C, strain MRC1 (second series), active compounds read low 1.01 | locus YDR150W, strain NUM1, active compounds read low 0.986 | locus YDR363W, strain ESC2, active compounds read low 0.961 | locus YER002W, strain NOP16, active compounds read low 1.02 | locus YGR229C, strain SMI1, active compounds read low 0.978 | locus YMR263W, strain SAP30, active compounds read low 0.997 | locus YMR307W, strain GAS1, active compounds read low 0.996 | locus YNL175C, strain NOP13, active compounds read low 1.01 | locus YNL197C, strain WHI3, active compounds read low 1 | locus YNL224C, strain SQS1, active compounds read low 1.01 | locus YOR083W, strain WHI5 (second series), active compounds read low 0.961 | locus YPL241C, strain CIN2, active compounds read low 1
